Assay results as given in PubChem BioAssay.
Calls of active or inactive are those of the source. The rule behind the calls is not given here.

Target: L-lactate dehydrogenase (Plasmodium falciparum (isolate CDC / Honduras)) (UniProt Q27743)
Sequence (Q27743 whole entry, looked up): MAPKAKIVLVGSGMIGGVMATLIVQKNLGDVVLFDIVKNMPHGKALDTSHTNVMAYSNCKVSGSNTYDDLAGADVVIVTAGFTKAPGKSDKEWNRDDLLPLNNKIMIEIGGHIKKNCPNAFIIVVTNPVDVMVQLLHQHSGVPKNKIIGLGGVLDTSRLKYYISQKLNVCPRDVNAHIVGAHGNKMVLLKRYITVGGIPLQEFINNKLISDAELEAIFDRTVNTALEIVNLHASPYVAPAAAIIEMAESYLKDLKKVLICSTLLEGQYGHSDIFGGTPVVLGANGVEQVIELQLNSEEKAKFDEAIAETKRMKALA
Assay: PfLDH activity inhibition – cell lysate, 3D7 strain, counter-screen for P. falciparum growth inhibition project (AID 2304);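 note: 0% = vehicle and 100% = reference inhibitor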
Conditions: P. falciparum 3D7 crude extract, LDH APAD/NBT absorbance; at 2 µM; hits give high values
With `COc1cccc(C(=O)[C@H]2C[C@@H]2CN(C)CCC(O)c2ccc(Cl)c(Cl)c2)c1` (stereo not given in full) the inhibition was -2% (inactive). For `Cc1ccc(Cn2ncc(N3CCC(N)CC3)c(Cl)c2=O)cc1NC(=O)Nc1ccc(-c2ccccc2)cc1`, the inhibition was -5% (inactive). For `CN(C)Cc1ccc(O)c(-c2ccc(C(C)(C)C)cc2)n1`, the inhibition was -5% (inactive). For `COc1cc2nc(NCCCN3CCCCC3)nc(NCc3ccccc3)c2cc1OC`, the inhibition was 1% (inactive). With `CC(C)CCN1CCC(Oc2ccc(NC(=O)c3cccs3)cc2Cl)CC1` the inhibition was -6% (inactive). With `N#Cc1ccc(N[C@@H](CC2CCCCC2)C(=O)N[C@@H]2CCCc3ccccc32)c2ccccc12` the inhibition was -5% (inactive). In the case of `Cc1ccc(NC(=O)c2ccc3ncccc3c2)cc1OC1CCN(Cc2ccc(F)cc2)CC1`, the inhibition is reported as 1% (inactive). In the case of `CCOc1ccc(-c2nc(NC(=O)COc3ccc(OC)cc3)sc2C)cc1`, the inhibition is reported as -9% (inactive). With `O=C(Nc1ccc2c(c1)CCC2)c1ccc(CN2CCCN(Cc3cccc(O)c3)CC2)cc1` the inhibition was -1% (inactive). With `CN1CCN(c2ccnc3cc4c(cc23)N(C(=O)Nc2ccc(-c3ccncc3)c3ccccc23)CC4)CC1` the inhibition was -2% (inactive). For `Clc1ccc(OCCC2CCN(CCCCCCN3CCCCC3)CC2)cc1Cl`, the inhibition was 9% (inactive). In the case of `Cc1cc(N2CCCC2=O)ccc1-c1ccc(C(=O)N2CCC(Oc3cccc(Cl)c3)CC2)cc1`, the inhibition is reported as -3% (inactive). For `c1ccc(CCNCc2ccc(-c3cccc(CNc4ccc5ncccc5c4)c3)cc2)cc1`, the inhibition was 3% (inactive). For `CC(C)(C)OC(=O)N1CCN(c2ccccc2NC(=O)c2cccc(C(F)(F)F)c2Oc2ccc(F)cc2)CC1`, the inhibition was -8% (inactive). In the case of `N#CCCN1CCN(Cc2ccc(-c3ccc(-c4nc5ccc(F)cc5[nH]4)s3)cc2)CC1`, the inhibition is reported as 6% (inactive). In the case of `CCOC(=O)NC1=NC(C)(C)N(OCCCOc2cc(Cl)c(Cl)cc2Cl)C(N)=N1`, the inhibition is reported as -2% (inactive). For `Cc1ccc(-n2c(=O)c3cccnc3n2CC(=O)Nc2cccc(C)c2C)cc1`, the inhibition was -3% (inactive). With `COc1cccc(NC(=O)Cn2c(C)c(C#N)c3ccccc32)c1` the inhibition was 4% (inactive). In the case of `CN(C)CC(O)C(O)(c1ccccc1)c1ccc(F)cc1` (stereo not given), the inhibition is reported as 4% (inactive). With `Cc1[nH]c(C)c(Cc2ccc(Oc3ccc(OC(F)(F)F)cc3)cc2)c(=O)c1Br` the inhibition was -1% (inactive). With `C=CCC(C)n1ncc2c3c(N)nc(N)nc3ccc21` (stereo not given) the inhibition was -3% (inactive). For `CC(C)N1CCN(c2ccc(OCCCCN3CCN(c4cccc(Cl)c4Cl)CC3)c(C(F)(F)F)c2)CC1`, the inhibition was 4% (inactive). In the case of `FC(F)(F)c1ccc2nc(-c3cccc(-c4cccc(CNCCc5ccncc5)c4)c3)[nH]c2c1`, the inhibition is reported as -8% (inactive). For `O=C(C=Cc1ccccc1)Nc1ccc(C#CC=Cc2ccc(NC(=O)C=Cc3ccccc3)cc2)cc1`, the inhibition was 1% (inactive). For `CC1CN(Cc2ccccc2)CCN1c1ccc(NC(=O)c2cccs2)cc1` (stereo not given), the inhibition was -2% (inactive). With `CC1(C)N=C(N)N=C(N)C1c1ccc(Cl)c(Cl)c1` (stereo not given) the inhibition was -6% (inactive). With `CN1CCC(NCc2ccc(-c3ccc(S(=O)(=O)NCc4ccccc4)cc3)cc2)CC1` the inhibition was 2% (inactive). With `CC(C)CCN1CCC(Oc2cccc(NC(=O)c3ccc(C(F)(F)F)cc3)c2)CC1` the inhibition was -2% (inactive). In the case of `Cc1cccc2[nH]c(-c3ccc(-c4cccc(NC(=O)Cc5cnc[nH]5)c4)cc3)nc12`, the inhibition is reported as -4% (inactive). For `O=C(Nc1ccccc1N1CCOCC1)c1ncoc1-c1ccccc1C(F)(F)F`, the inhibition was 7% (inactive). With `COc1cccc(C2(c3cccc(OC)c3)N=C(N)N(CCCc3ccccc3)C2=O)c1` the inhibition was 4% (inactive). In the case of `Cc1cccc2[nH]c(-c3ccc(-c4ccc(CN5CCN(CC6CCCN(C)C6)CC5)cc4)cc3)nc12` (stereo not given), the inhibition is reported as -7% (inactive). With `O=S(=O)(Nc1ccc(CCN2CCC(N3CCCCC3)CC2)cc1)c1ccc2ccccc2c1` the inhibition was -2% (inactive). For `CCCc1ccc(S(=O)(=O)NC2CCN(C(=O)Nc3ccc(I)cc3)CC2)cc1`, the inhibition was -3% (inactive). For `CNC(=O)c1cnc(Nc2ccc(N3CCN(C)CC3)c(C)c2)nc1NC`, the inhibition was -1% (inactive). For `C[C@H]1CN(Cc2cccc(-c3cc(CNC(=O)c4cccc(CC5CCN(C)CC5)c4)ccc3F)c2)CCN1C`, the inhibition was 2% (inactive). For `C=CCn1c(=N)c(C(=O)NC2CCCCC2)cc2c(=O)n3cccc(C)c3nc21`, the inhibition was 4% (inactive). In the case of `O=C(/C=C/c1ccc(Cl)c(Cl)c1)N1CCC(CCN2CCc3[nH]c4ccccc4c3C2)CC1`, the inhibition is reported as -3% (inactive). In the case of `CCC(C)OC(=O)C1=C(C)NC2=C(C(=O)CC(c3ccc(OC)c(OC)c3)C2)C1c1ccc(O)cc1` (stereo not given), the inhibition is reported as 6% (inactive). In the case of `CCc1ccc(N2C(=O)C3C(Cc4ccc(OC(C)(C)C)cc4)NC4(C(=O)N(Cc5ccccc5)c5ccc(F)cc54)C3C2=O)cc1` (stereo not given), the inhibition is reported as -10% (inactive).

Test system: not listed separately
Assay: inhibition of 3D7 malaria parasite growth – strain 3D7 (AID 2306);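 note: 0% = DMSO wells and 100% = chloroquine plus artemisinin control wells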
Conditions: P. falciparum 3D7 erythrocytic growth, LDH absorbance, 72 h; at 2 µM; hits give high values
In the case of `COc1cccc(C(=O)[C@H]2C[C@@H]2CN(C)CCC(O)c2ccc(Cl)c(Cl)c2)c1` (stereo not given in full), the growth inhibition is reported as 99% (active). With `Cc1ccc(Cn2ncc(N3CCC(N)CC3)c(Cl)c2=O)cc1NC(=O)Nc1ccc(-c2ccccc2)cc1` the growth inhibition was 90% (active). With `CN(C)Cc1ccc(O)c(-c2ccc(C(C)(C)C)cc2)n1` the growth inhibition was 86% (active). With `COc1cc2nc(NCCCN3CCCCC3)nc(NCc3ccccc3)c2cc1OC` the growth inhibition was 102% (active). For `CC(C)CCN1CCC(Oc2ccc(NC(=O)c3cccs3)cc2Cl)CC1`, the growth inhibition was 97% (active). In the case of `N#Cc1ccc(N[C@@H](CC2CCCCC2)C(=O)N[C@@H]2CCCc3ccccc32)c2ccccc12`, the growth inhibition is reported as 99% (active). For `Cc1ccc(NC(=O)c2ccc3ncccc3c2)cc1OC1CCN(Cc2ccc(F)cc2)CC1`, the growth inhibition was 91% (active). With `CCOc1ccc(-c2nc(NC(=O)COc3ccc(OC)cc3)sc2C)cc1` the growth inhibition was 99% (active). In the case of `O=C(Nc1ccc2c(c1)CCC2)c1ccc(CN2CCCN(Cc3cccc(O)c3)CC2)cc1`, the growth inhibition is reported as 88% (active). In the case of `CN1CCN(c2ccnc3cc4c(cc23)N(C(=O)Nc2ccc(-c3ccncc3)c3ccccc23)CC4)CC1`, the growth inhibition is reported as 101% (active). In the case of `Clc1ccc(OCCC2CCN(CCCCCCN3CCCCC3)CC2)cc1Cl`, the growth inhibition is reported as 97% (active). With `Cc1cc(N2CCCC2=O)ccc1-c1ccc(C(=O)N2CCC(Oc3cccc(Cl)c3)CC2)cc1` the growth inhibition was 99% (active). For `c1ccc(CCNCc2ccc(-c3cccc(CNc4ccc5ncccc5c4)c3)cc2)cc1`, the growth inhibition was 91% (active). For `CC(C)(C)OC(=O)N1CCN(c2ccccc2NC(=O)c2cccc(C(F)(F)F)c2Oc2ccc(F)cc2)CC1`, the growth inhibition was 100% (active). In the case of `N#CCCN1CCN(Cc2ccc(-c3ccc(-c4nc5ccc(F)cc5[nH]4)s3)cc2)CC1`, the growth inhibition is reported as 99% (active). For `CCOC(=O)NC1=NC(C)(C)N(OCCCOc2cc(Cl)c(Cl)cc2Cl)C(N)=N1`, the growth inhibition was 97% (active). For `Cc1ccc(-n2c(=O)c3cccnc3n2CC(=O)Nc2cccc(C)c2C)cc1`, the growth inhibition was 96% (active). With `COc1cccc(NC(=O)Cn2c(C)c(C#N)c3ccccc32)c1` the growth inhibition was 101% (active). For `CN(C)CC(O)C(O)(c1ccccc1)c1ccc(F)cc1` (stereo not given), the growth inhibition was 93% (active). With `Cc1[nH]c(C)c(Cc2ccc(Oc3ccc(OC(F)(F)F)cc3)cc2)c(=O)c1Br` the growth inhibition was 96% (active). In the case of `C=CCC(C)n1ncc2c3c(N)nc(N)nc3ccc21` (stereo not given), the growth inhibition is reported as 93% (active). With `CC(C)N1CCN(c2ccc(OCCCCN3CCN(c4cccc(Cl)c4Cl)CC3)c(C(F)(F)F)c2)CC1` the growth inhibition was 101% (active). In the case of `FC(F)(F)c1ccc2nc(-c3cccc(-c4cccc(CNCCc5ccncc5)c4)c3)[nH]c2c1`, the growth inhibition is reported as 99% (active). In the case of `O=C(C=Cc1ccccc1)Nc1ccc(C#CC=Cc2ccc(NC(=O)C=Cc3ccccc3)cc2)cc1`, the growth inhibition is reported as 100% (active). In the case of `CC1CN(Cc2ccccc2)CCN1c1ccc(NC(=O)c2cccs2)cc1` (stereo not given), the growth inhibition is reported as 96% (active). For `CC1(C)N=C(N)N=C(N)C1c1ccc(Cl)c(Cl)c1` (stereo not given), the growth inhibition was 95% (active). In the case of `CN1CCC(NCc2ccc(-c3ccc(S(=O)(=O)NCc4ccccc4)cc3)cc2)CC1`, the growth inhibition is reported as 99% (active). With `CC(C)CCN1CCC(Oc2cccc(NC(=O)c3ccc(C(F)(F)F)cc3)c2)CC1` the growth inhibition was 98% (active). For `Cc1cccc2[nH]c(-c3ccc(-c4cccc(NC(=O)Cc5cnc[nH]5)c4)cc3)nc12`, the growth inhibition was 98% (active). With `O=C(Nc1ccccc1N1CCOCC1)c1ncoc1-c1ccccc1C(F)(F)F` the growth inhibition was 89% (active). For `COc1cccc(C2(c3cccc(OC)c3)N=C(N)N(CCCc3ccccc3)C2=O)c1`, the growth inhibition was 98% (active). With `Cc1cccc2[nH]c(-c3ccc(-c4ccc(CN5CCN(CC6CCCN(C)C6)CC5)cc4)cc3)nc12` (stereo not given) the growth inhibition was 101% (active). In the case of `O=S(=O)(Nc1ccc(CCN2CCC(N3CCCCC3)CC2)cc1)c1ccc2ccccc2c1`, the growth inhibition is reported as 101% (active). In the case of `CCCc1ccc(S(=O)(=O)NC2CCN(C(=O)Nc3ccc(I)cc3)CC2)cc1`, the growth inhibition is reported as 97% (active). For `CNC(=O)c1cnc(Nc2ccc(N3CCN(C)CC3)c(C)c2)nc1NC`, the growth inhibition was 97% (active). In the case of `C[C@H]1CN(Cc2cccc(-c3cc(CNC(=O)c4cccc(CC5CCN(C)CC5)c4)ccc3F)c2)CCN1C`, the growth inhibition is reported as 101% (active). In the case of `C=CCn1c(=N)c(C(=O)NC2CCCCC2)cc2c(=O)n3cccc(C)c3nc21`, the growth inhibition is reported as 92% (active). With `O=C(/C=C/c1ccc(Cl)c(Cl)c1)N1CCC(CCN2CCc3[nH]c4ccccc4c3C2)CC1` the growth inhibition was 96% (active). With `CCC(C)OC(=O)C1=C(C)NC2=C(C(=O)CC(c3ccc(OC)c(OC)c3)C2)C1c1ccc(O)cc1` (stereo not given) the growth inhibition was 101% (active). For `CCc1ccc(N2C(=O)C3C(Cc4ccc(OC(C)(C)C)cc4)NC4(C(=O)N(Cc5ccccc5)c5ccc(F)cc54)C3C2=O)cc1` (stereo not given), the growth inhibition was 96% (active).
